Assay results: PubChem BioAssay (NCATS)
Results filed as inconclusive are left out. A call without a number means that no potency is given here. Active and inactive are the calls of the source. The call rests on the fitted dose curve; in most records, active means well fitted curve in the direction sought with a large enough effect; inconclusive means small, poorly fitted or top-dose-only effect, or another doubt; inactive means no such curve, though single readings can be large; an effect the other way counts as inactive or inconclusive.

target: Rap guanine nucleotide exchange factor 3 (Homo sapiens) (UniProt O95398); assay: Counterscreen qHTS for antagonist of cAMP-regulated guanine nucleotide exchange factor 3 (EPAC1) (AID 1645888); conditions: Rap1B-BODIPY-GDP nucleotide exchange, fluorescence; series mostly up to 154 µM;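 further: fluorescence loss as bound BODIPY-GDP is released from Rap1B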
Outline: (§1)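 Rap1B-BODIPY-GDP 250 nM + GDP 50 uM; cpds 7-pt, final 9.74 nM–152 uM (activator mode) or from 7.32 nM upwards (inhibitor mode); RT; FI 480/540 nm at 5 and 30 min, then ± cAMP, reread.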

Sequence of Rap guanine nucleotide exchange factor 3 (Homo sapiens) (O95398 whole entry, looked up): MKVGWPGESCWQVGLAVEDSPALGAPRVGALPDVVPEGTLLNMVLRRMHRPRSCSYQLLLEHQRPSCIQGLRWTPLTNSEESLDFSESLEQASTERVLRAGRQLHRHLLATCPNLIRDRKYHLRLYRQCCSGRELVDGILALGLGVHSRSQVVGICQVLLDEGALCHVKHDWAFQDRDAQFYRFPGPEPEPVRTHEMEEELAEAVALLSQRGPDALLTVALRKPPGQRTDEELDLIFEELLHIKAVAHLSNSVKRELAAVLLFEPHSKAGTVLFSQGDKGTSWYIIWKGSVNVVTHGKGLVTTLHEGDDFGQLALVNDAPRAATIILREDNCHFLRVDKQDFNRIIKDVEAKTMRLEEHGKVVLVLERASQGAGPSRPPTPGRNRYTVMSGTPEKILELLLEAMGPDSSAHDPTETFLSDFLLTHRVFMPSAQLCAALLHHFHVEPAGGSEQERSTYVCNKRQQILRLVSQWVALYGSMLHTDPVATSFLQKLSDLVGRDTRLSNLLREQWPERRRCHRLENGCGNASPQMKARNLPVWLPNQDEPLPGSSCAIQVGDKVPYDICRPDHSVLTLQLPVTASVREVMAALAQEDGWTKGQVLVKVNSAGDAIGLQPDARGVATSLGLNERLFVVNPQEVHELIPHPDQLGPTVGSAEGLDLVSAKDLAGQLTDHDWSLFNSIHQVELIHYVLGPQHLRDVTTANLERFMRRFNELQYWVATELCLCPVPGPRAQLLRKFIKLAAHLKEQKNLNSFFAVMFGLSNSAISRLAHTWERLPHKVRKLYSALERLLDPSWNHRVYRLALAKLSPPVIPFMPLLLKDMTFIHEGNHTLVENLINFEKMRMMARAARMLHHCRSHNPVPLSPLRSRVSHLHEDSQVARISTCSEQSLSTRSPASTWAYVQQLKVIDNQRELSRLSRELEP

SMILES	activity change, negative = inhibition	Potency
Cc1ccc(S(=O)(=O)/N=C2\C=C(NS(=O)(=O)c3ccccc3)C(=O)c3ccccc32)c(C)c1	-5.99% [at 30.8 µM] (inactive)	–
Cc1ccc(SCc2cc(=O)c3c(=O)n(-c4ccccc4)[nH]c3[nH]2)cc1	–	inactive
Cc1ccc(/C=N/Nc2cc(C)nc(NCc3ccccc3)n2)cc1	–	inactive
O=C(CSc1n[nH]c(=O)[nH]c1=O)Nc1ccc2c(c1)C(=O)c1ccccc1C2=O	–	inactive
CCCN(CCC)Cc1cc(=O)oc2cc(OC)ccc12	–	inactive
COc1ccc(OC)c(NC(=O)c2nc(S(=O)(=O)Cc3ccccc3)ncc2Cl)c1	–	inactive
CCc1noc(C)c1C(=O)Nc1nc2c(C)cc(C)cc2s1	–	inactive
CCOc1ccc(NC(=NCc2ccc3c(c2)OCO3)SC2CC(=O)N(c3ccc(C(=O)O)cc3)C2=O)cc1 (centres undefined)	–	inactive
CC(c1ccon1)N(C)Cc1cn(C)nc1-c1cccc(Cl)c1 (centres undefined)	–	inactive
Cc1cc(Br)c2c(c1)[C@](O)(c1cn(C)c3ccccc13)C(=O)N2C	-15.6% [at 30.8 µM] (inactive)	–
COc1ccc(CCN2C(=O)CSC2=Nc2ccc(C(C)C)cc2)cc1OC	–	inactive
COc1cccc(COC(=O)CSCC(=O)Nc2cccc(C)c2)c1OC	–	inactive
CCCCc1ccc(NC(=O)CN2C(=O)C3CCCCC3C2=O)cc1 (centres undefined)	–	inactive
COc1ccc(-c2nc(CCNS(=O)(=O)c3ccc4c(c3)OCCO4)cs2)cc1	–	inactive
O=C(O)c1cc(N/N=C/C=C/c2ccccc2)ccc1Cl	–	inactive
Nc1ccc(C(=O)N2CCN(S(=O)(=O)c3ccc(Cl)s3)CC2)cc1[N+](=O)[O-]	–	inactive
Cc1ccc(C2CC(c3cccs3)=NN2C(=O)c2ccco2)o1 (centres undefined)	-15.2% [at 30.8 µM] (inactive)	–
O=C(COC(=O)c1c2c(nc3ccccc13)/C(=C\c1ccco1)CC2)NC1CCCC1	–	inactive
O=C1C(=Cc2cn(-c3ccccc3)nc2-c2ccc(OCc3ccc(Cl)cc3)cc2)SC(=S)N1CCS(=O)(=O)O	–	inactive
Fc1ccc2c(-c3cccc(C(F)(F)F)c3)c(-c3ccccc3)ncc2c1	–	inactive

SMILES	activity change, negative = inhibition	Potency
CC(=O)C1=CCC(c2ccccc2Cl)N(S(=O)(=O)c2ccc(C)cc2)C1 (centres undefined)	–	inactive
COc1ccc(-c2nn3c(-c4cccc(C)c4)nnc3s2)cc1OC	–	inactive
O=C(N/N=C/c1ccoc1)c1cc(O)cc(O)c1	–	inactive
CCCc1[nH]c2ccc(C#N)cc2c1CCC	–	inactive
CC(C)CCNC(=O)c1cnn2c(C(F)(F)F)cc(-c3ccco3)nc12	–	inactive
COc1ccccc1N1C(=O)C2C(C(=O)c3ccccc3)=NN(c3ccc(Br)cc3)C2C1=O (centres undefined)	–	inactive
Cc1cc(NC2=CC(=O)C(=O)c3ccccc32)no1	–	inactive
Cc1ccc(S(=O)(=O)N2CCN(c3ncnc4sccc34)CC2)cc1C	–	inactive
Cc1ccccc1C(=O)Nc1ccccc1N1CCCCC1	–	inactive
O=C(Nc1ccccc1C(=O)Nc1nnc(C(F)(F)F)s1)c1ccccc1Cl	–	inactive
NS(=O)(=O)c1ccc(N/N=C/c2ccc(C(=O)O)cc2)c([N+](=O)[O-])c1	–	inactive
O=C(O)c1ccc(N=N/C(=N\Nc2ccc(C(=O)O)cc2)c2ccccc2)cc1	-1.23% [at 30.8 µM] (inactive)	–
COc1cc(/C=C/C(=O)c2ccc3c(c2)OCCO3)cc(Br)c1OCC(=O)N(C)C	–	inactive
Cc1cc(Cl)ccc1Oc1ccccc1C(=O)CC#N	–	inactive
CCc1nc2c(OCc3ccc(C(=O)OC)cc3)cccn2c1N(C)C(=O)c1ccc(OC)cc1	5.67% [at 30.8 µM] (inactive)	–
N#Cc1c(-c2ccc(Cl)cc2)cc(-c2cccs2)nc1SCC(=O)O	–	inactive
Cc1cc(C(C)(C)C)cc(C)c1COC(=O)c1cccnc1	–	inactive
CCOc1cnc(-c2c(-c3ccccc3Cl)noc2C)o1	–	inactive
CCCCN(CCCC)C1=Nc2ccccc2N/C1=C(/C#N)C(=O)OCC	–	inactive
CCOC(=O)Cn1nc(C)c(NC(=O)COc2ccccc2[N+](=O)[O-])c1C	-12.5% [at 30.8 µM] (inactive)	–

target: Rap guanine nucleotide exchange factor 3 (Homo sapiens) (UniProt O95398); assay: Counterscreen qHTS for agonist of cAMP-regulated guanine nucleotide exchange factor 3 (EPAC1) (AID 1645889); conditions: EPAC1 Rap1B-BODIPY-GDP exchange, fluorescence; series mostly up to 154 µM; further: nearly all actives have a fitted effect of over 40% in size; further: potency means the concentration at half of the fitted maximal effect
Outline: as §1

SMILES	Potency	activation
O=C(CSc1n[nH]c(=O)[nH]c1=O)Nc1ccc2c(c1)C(=O)c1ccccc1C2=O	inactive	–
CCCN(CCC)Cc1cc(=O)oc2cc(OC)ccc12	inactive	–
CCOc1ccc(NC(=NCc2ccc3c(c2)OCO3)SC2CC(=O)N(c3ccc(C(=O)O)cc3)C2=O)cc1 (centres undefined)	inactive	–
CC(c1ccon1)N(C)Cc1cn(C)nc1-c1cccc(Cl)c1 (centres undefined)	inactive	–
Cc1cc(Br)c2c(c1)[C@](O)(c1cn(C)c3ccccc13)C(=O)N2C	–	24.7% [at 30.8 µM] (inactive)
CCCCc1ccc(NC(=O)CN2C(=O)C3CCCCC3C2=O)cc1 (centres undefined)	inactive	–
COc1ccc(-c2nc(CCNS(=O)(=O)c3ccc4c(c3)OCCO4)cs2)cc1	inactive	–
O=C(O)c1cc(N/N=C/C=C/c2ccccc2)ccc1Cl	inactive	–
Cc1ccc(C2CC(c3cccs3)=NN2C(=O)c2ccco2)o1 (centres undefined)	–	16.2% [at 30.8 µM] (inactive)
O=C(COC(=O)c1c2c(nc3ccccc13)/C(=C\c1ccco1)CC2)NC1CCCC1	inactive	–
O=C1C(=Cc2cn(-c3ccccc3)nc2-c2ccc(OCc3ccc(Cl)cc3)cc2)SC(=S)N1CCS(=O)(=O)O	50.1 µM (active)	–
Fc1ccc2c(-c3cccc(C(F)(F)F)c3)c(-c3ccccc3)ncc2c1	inactive	–
O=C(N/N=C/c1ccoc1)c1cc(O)cc(O)c1	inactive	–
CCCc1[nH]c2ccc(C#N)cc2c1CCC	inactive	–
CC(C)CCNC(=O)c1cnn2c(C(F)(F)F)cc(-c3ccco3)nc12	inactive	–
COc1ccccc1N1C(=O)C2C(C(=O)c3ccccc3)=NN(c3ccc(Br)cc3)C2C1=O (centres undefined)	inactive	–
O=C(Nc1ccccc1C(=O)Nc1nnc(C(F)(F)F)s1)c1ccccc1Cl	inactive	–
NS(=O)(=O)c1ccc(N/N=C/c2ccc(C(=O)O)cc2)c([N+](=O)[O-])c1	inactive	–
CCc1nc2c(OCc3ccc(C(=O)OC)cc3)cccn2c1N(C)C(=O)c1ccc(OC)cc1	–	20% [at 30.8 µM] (inactive)
N#Cc1c(-c2ccc(Cl)cc2)cc(-c2cccs2)nc1SCC(=O)O	inactive	–
Cc1cc(C(C)(C)C)cc(C)c1COC(=O)c1cccnc1	inactive	–
CCOc1cnc(-c2c(-c3ccccc3Cl)noc2C)o1	inactive	–
CCCCN(CCCC)C1=Nc2ccccc2N/C1=C(/C#N)C(=O)OCC	inactive	–
CCOC(=O)Cn1nc(C)c(NC(=O)COc2ccccc2[N+](=O)[O-])c1C	–	2.17% [at 30.8 µM] (inactive)
